Results on five molecules are retold here after PubChem BioAssay.

Test [1] can be described thus: reducers of endogenous Her2 protein level, primary screen, SKBR3 breast tumor cells, AlphaScreen, ATP viability (AID 461;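 active = Her2 level under about 52% in both replicate screens, with viability over 70% of control, limit read from the data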;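 for Her2 level: lower value means less Her2 protein in the cells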;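 for viability: percent of carrier control wells set as 100% viability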). Particulars: 18-24 h, measured here: SKBR3 viability, ATP luminescence, at 10 µM.
The target of test [2] is Receptor tyrosine-protein kinase erbB-2 (Homo sapiens) (UniProt P04626). The description is as above. The following applies: 18-24 h, at 10 µM, stronger effect = lower value.
Test [3] can be described thus: SK-BR-3 cell growth inhibitors, pilot screen, 24 h, human (AID 572;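 active = viability at or below 10% of carrier control in both of two separate runs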;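 note: compound exposure lasted between 18 and 24 h rather than exactly 24 h; 100% = carrier-treated control wells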). The following applies: SK-BR-3 viability, CellTiter-Glo luminescence, at 10 µM, stronger effect = lower value. (In ATP-based viability assays light output follows the ATP content of the culture.)
Test [4] is described as follows: HUVEC growth inhibition – cell-based, human, primary screen (AID 575;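 active = viability at or below 30% in both replicate assays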;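 note: 100% = median of untreated cell wells with 0.1% DMSO on each plate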). Particulars: HUVEC proliferation, CellTiter-Glo luminescence, 72 h; at 10 µM; stronger effect = lower value.
Test [5] is described as follows: growth inhibitors of H69AR lung tumor, primary screen, human, duplicate replicates (AID 580;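 active = viability at or under a set limit in both replicates, limit being median viability minus 3 SD, cut at about 48% in these data, passing the limit was not always enough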;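 note: 100% = mean luminescence of untreated wells and 0% = no signal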). The following applies: H69AR lung tumor cells viability, ATP luminescence, 72 h; at 10 µM; stronger effect = lower value.
The nature of test [6]: reversal of MRP1-mediated doxorubicin resistance, pilot screen, H69AR cells, doxorubicin co-treatment (AID 601;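 active = viability loss from added drug above about 55%, and viability with drug at most 40%, in both replicates, limit read from the data, passing the limit was not always enough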). The following applies: CellTiter-Glo, 72 h, at 10 µM; for differential viability (reversal): stronger effect = higher value.
The nature of test [7]: 384-well plate pilot, post-Golgi transport modulator project, inhibition of yeast transport mutant growth (AID 636; in the data active = inhibition above about 31%). The following applies: absorbance 615 nm, about 18 h, stronger effect = higher value.
The nature of test [8]: growth suppression of yeast trafficking mutant, preliminary HTS, modulators of trafficking downstream of Golgi apparatus project, 1536-format plate, OD 615 nm (AID 637; in the data active = inhibition above about 30%). The following applies: yeast transport mutant growth, absorbance 615 nm, 18 h; stronger effect = higher value.
A short description of test [9]: OD615 S. cerevisiae growth inhibition, permissive medium, pilot counter-assay, permissive growth control for S. cerevisiae lifespan shortening project (AID 705;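 active = growth inhibition above 25% in both replicates, a cutoff set 3 SD above the mean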). Particulars: OD615, 24 h, at 10 µM, stronger effect = higher value.
Test [10] can be described thus: Restrictive medium S. cerevisiae growth inhibition, OD615, pilot screen of yeast lifespan reduction project, restrictive growth control (AID 706;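 active = growth inhibition above a set limit, 3 SD over mean compound inhibition, in both replicates, cut at about 43% in these data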;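 note: modified DeaD lifespan yeast strain shifted to restrictive glucose medium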). Particulars: OD615, 48 h, at 10 µM, stronger effect = higher value.
The nature of test [11]: viability gain of MRP-1-high H69AR cells under doxorubicin, pilot screen, MRP-1 activator project, CellTiter-Glo, duplicate (AID 807;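 active = viability increase at or above a cutoff of the median across tested compounds plus 3 SD, cut at about 8.5% in these data, passing the limit was not always enough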;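 note: compound pretreatment 18-22 h then 72 h combined with doxorubicin; 0% = doxorubicin alone and 100% = vehicle without doxorubicin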). The following applies: H69AR viability with doxorubicin, CellTiter-Glo luminescence; at 10 µM; stronger effect = higher value.
A short description of test [12]: growth suppression of beta-catenin knockout HCT116, pilot screen, human colon tumor cells (AID 823;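 active = cell viability at or below a set limit in both duplicate runs, the limit being the all-compound median minus 4 SD, cut at about 23% in these data, passing the limit was not always enough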;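 note: 0% = wells killed by 20 µM Hyamine and 100% = untreated DMSO cell wells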). The following applies: CellTiter-Glo, 60 h, at 10 µM, stronger effect = lower value.
A short description of test [13]: growth suppression of PTEN-deleted HCT116, pilot screen, cell-based, HCT116 clonal line, CellTiter-Glo (AID 824;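 active = viability at or below 27.92% in each of two runs, the all-compound median minus 4 SD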;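 note: 0% = 20 µM Hyamine control and 100% = vehicle cell control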). Particulars: 60 h, at 10 µM, stronger effect = lower value.
Test [14] in a line: inhibitors of the yeast RAM network, pilot screen, dse1pr::URA3 reporter, 5-FOA selection (AID 869).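 Note: 0% = DMSO wells with no growth and 100% = 10 µM 1-NA-PP1 with full growth; RAM network block rescues cells from 5-FOA so hits raise OD615 growth.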 Particulars: S. cerevisiae dse1pr::URA3 5-FOA growth, OD615, 2 d; at 10 µM; stronger effect = higher value; strain carries analog-sensitive mutant Cbk1 kinase.
Test [15] can be described thus: RAM signaling pathway blockade in yeast – S. cerevisiae, Pdr1DBD-CYC8 efflux-inhibited sensitized strain, primary screen (AID 1298;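 active = RAM network inhibition above 8.4% in each of two replicates, 3 SD over the compound average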;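 note: 0% = DMSO untreated cells without growth and 100% = 10 µM 1-NA-PP1 full growth; higher means more yeast growth rescued from 5-FOA killing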). The following applies: S. cerevisiae cbk1-as DSE1-URA3 strain, 5-FOA growth OD615, 2 d; at 50 µM; stronger effect = higher value.
The mark [16] stands for this setting: H69AR cells + 2 uM doxorubicin, measured here: viability with 2 uM doxorubicin, stronger effect = lower value.
The mark [17] stands for this setting: H69AR cells, compound alone cytotoxicity.

Molecules are shown by their SMILES. Inconclusive results are not listed. The source made the active and inactive calls.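 Rule for the calls, unless noted: active = inhibition over a set limit, the all-compound mean plus 3 SD, in both replicate runs; inconclusive = over that limit in just one replicate run; inactive = at or under that limit in both runs.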

Sequence of Receptor tyrosine-protein kinase erbB-2 (Homo sapiens) (P04626 whole entry, looked up): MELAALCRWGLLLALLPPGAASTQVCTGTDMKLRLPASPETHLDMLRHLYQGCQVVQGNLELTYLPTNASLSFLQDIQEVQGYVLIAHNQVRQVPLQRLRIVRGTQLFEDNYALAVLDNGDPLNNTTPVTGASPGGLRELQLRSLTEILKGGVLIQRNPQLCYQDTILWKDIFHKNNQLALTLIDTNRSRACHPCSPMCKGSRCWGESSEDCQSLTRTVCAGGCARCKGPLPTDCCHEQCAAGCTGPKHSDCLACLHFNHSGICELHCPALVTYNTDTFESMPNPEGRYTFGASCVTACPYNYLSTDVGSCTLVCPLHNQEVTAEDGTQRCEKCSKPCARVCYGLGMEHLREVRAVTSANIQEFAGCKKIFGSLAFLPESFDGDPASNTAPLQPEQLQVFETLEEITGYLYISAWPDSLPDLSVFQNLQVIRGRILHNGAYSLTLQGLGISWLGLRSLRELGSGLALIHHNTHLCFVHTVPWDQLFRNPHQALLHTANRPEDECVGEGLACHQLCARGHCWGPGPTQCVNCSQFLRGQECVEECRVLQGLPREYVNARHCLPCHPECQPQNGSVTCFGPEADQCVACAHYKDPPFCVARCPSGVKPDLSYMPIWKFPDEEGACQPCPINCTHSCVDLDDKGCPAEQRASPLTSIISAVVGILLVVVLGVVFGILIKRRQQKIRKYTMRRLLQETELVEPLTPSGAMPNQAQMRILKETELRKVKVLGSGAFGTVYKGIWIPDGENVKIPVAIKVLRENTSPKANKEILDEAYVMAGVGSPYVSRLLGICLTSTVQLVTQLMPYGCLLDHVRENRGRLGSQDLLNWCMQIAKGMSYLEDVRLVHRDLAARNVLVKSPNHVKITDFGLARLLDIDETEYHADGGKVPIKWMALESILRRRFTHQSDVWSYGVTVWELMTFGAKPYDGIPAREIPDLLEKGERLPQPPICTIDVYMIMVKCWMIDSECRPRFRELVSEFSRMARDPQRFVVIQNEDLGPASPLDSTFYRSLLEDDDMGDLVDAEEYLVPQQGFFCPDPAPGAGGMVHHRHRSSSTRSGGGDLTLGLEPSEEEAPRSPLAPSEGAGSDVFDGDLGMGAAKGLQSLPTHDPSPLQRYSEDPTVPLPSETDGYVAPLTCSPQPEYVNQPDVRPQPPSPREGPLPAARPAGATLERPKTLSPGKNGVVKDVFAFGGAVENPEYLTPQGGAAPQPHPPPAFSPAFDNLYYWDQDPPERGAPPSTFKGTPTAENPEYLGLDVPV

Usually viability stands for a read-out of living cells in per cent, often relative to untreated cells. One may read the inhibition as the change of the read-out against control, counted positive when it falls. Take `CCCCCCn1c(SCC(=O)OC)nc2c1c(=O)[nH]c(=O)n2C`: the viability in [1] was 100%; in test [3], 100% (inactive); in test [4], 81.1% (inactive); in [5], 70.9% (inactive); in test [6] (setting [16]) it was 70.6%; in test [6] (setting [17]), 70.9%. The viability in test [12] was 98.6% (inactive); in test [13], 103% (inactive). Moreover, in test [2], the Her2 level is 90% (inactive). Besides, the differential viability (reversal) in [6] (H69AR cells + 2 uM doxorubicin) is 0.365% (inactive). Moreover, the figures for the inhibition in [7], in test [8] and in test [14] were -4.8% (inactive), 1.33% (inactive) and 0.08% (inactive), respectively. Besides, the values for the growth inhibition in test [9] and in test [10] were -12.9% (inactive) and 9.17% (inactive), respectively. Besides, the viability increase in [11] was -1.89% (inactive). The RAM network inhibition in test [15] is 2.66% (inactive).

With `Cn1c(C(=O)NCCCN2CCCCCC2)cc2c(=O)n(C)c3ccccc3c21`, the viability in test [1] was 80%; in test [3] it was 80% (inactive); in [4], 91.2% (inactive); in test [5] it was 87.2% (inactive); in test [6] (setting [16]) it was 75.1%; in [6] (setting [17]), 87.2%. The viability in test [12] was 76.1% (inactive); in test [13], 78.7% (inactive). The Her2 level in test [2] is 92.5% (inactive). Moreover, the differential viability (reversal) in test [6] (H69AR cells + 2 uM doxorubicin) is 12% (inactive). Also, the inhibition was 4.36% (inactive) in test [7], -3% (inactive) in test [8] and 1.04% (inactive) in test [14]. Also, the growth inhibition in test [9] is -1.14% (inactive); in test [10], 6.89% (inactive). In addition, the viability increase in test [11] was -4.55% (inactive). The RAM network inhibition in test [15] is 0% (inactive).

Take `O=C(CCn1c(=O)oc2ccccc21)NCCN1CCOCC1`: the viability in test [1] is 104%; in test [3], 104% (inactive); in test [4] it was 93.4% (inactive); in test [5], 85.9% (inactive); in [6] (setting [16]) it was 89.6%; in [6] (setting [17]), 85.9%. Also, the viability in [12] was 107% (inactive); in [13], 101% (inactive). Besides, the Her2 level in [2] was 120% (inactive). Further, in test [6] (H69AR cells + 2 uM doxorubicin), the differential viability (reversal) is -3.67% (inactive). Also, the inhibition in test [7] was 0.8% (inactive); in [8], -6.5% (inactive); in test [14], 2.63% (inactive). Besides, the growth inhibition was -9.38% (inactive) in test [9] and -6.78% (inactive) in test [10]. Besides, the viability increase in test [11] is -1.28% (inactive). The RAM network inhibition in test [15] is 4.16% (inactive).

Turning to `Cc1ccc(N=Cc2ccc(O)cc2O)cc1F`, the viability in [1] was 112%; in test [3], 112% (inactive); in test [4], 69.3% (inactive); in [5], 81.9% (inactive); in test [6] (setting [16]), 73.1%; in test [6] (setting [17]), 81.9%. The viability in test [12] is 76% (inactive); in test [13] it was 77.8% (inactive). In test [2], the Her2 level was 80% (inactive). In [6] (H69AR cells + 2 uM doxorubicin), the differential viability (reversal) was 8.83% (inactive). Moreover, the results for the inhibition in test [7], in [8] and in test [14] were -2.34% (inactive), 6.39% (inactive) and 0.995% (inactive), respectively. The growth inhibition is -10.6% (inactive) in test [9] and -25.5% (inactive) in test [10]. In addition, the viability increase in test [11] is -4.99% (inactive). Besides, in test [15], the RAM network inhibition is 0.31% (inactive).

In the case of `COc1ccc(N2C(=O)CCC(C(=O)N3CCCCC3)C2c2ccc(OC)c(OC)c2)cc1` (stereo not given), the viability in test [1] was 100%; in [3] it was 100% (inactive); in [4], 92.3% (inactive); in test [5], 95.4% (inactive); in [6] (setting [16]), 93.2%; in test [6] (setting [17]) it was 95.4%. For the same molecule, the viability is 105% (inactive) in test [12] and 98.2% (inactive) in test [13]. Moreover, in test [2], the Her2 level is 90.5% (inactive). Further, the differential viability (reversal) in test [6] (H69AR cells + 2 uM doxorubicin) is 2.14% (inactive). For the same molecule, the inhibition in [7] was -6.67% (inactive); in test [8], -1.11% (inactive); in test [14], 0.405% (inactive). Besides, the growth inhibition in [9] was -0.77% (inactive); in [10], -8.71% (inactive). Further, in test [11], the viability increase is 0.42% (inactive). The RAM network inhibition in test [15] is 2.24% (inactive).
